Measurements reported in publication PMC5540273 (PLoS ONE, 2017).

Key:
Settings in all cases: concentration: 1 μM, replicates: in singlicate; n = 1
[1] = test system: TYK2(JH2domain-pseudokinase)
[2] = test system: TYRO3
[3] = test system: ULK1
[4] = test system: ULK2
[5] = test system: ULK3
[6] = test system: T1, VEGFR2
T1 construct: gene KDR

[7] = test system: T2, VPS34
T2 construct: gene PIK3C3

[8] = test system: VRK2
[9] = test system: WEE1
[10] = test system: WEE2
[11] = test system: WNK1
[12] = test system: WNK2
[13] = test system: WNK3
[14] = test system: WNK4
[15] = test system: T3, YANK1
T3 construct: gene STK32A

[16] = test system: T4, YANK2
T4 construct: gene STK32B

[17] = test system: T5, YANK3
T5 construct: gene STK32C

[18] = test system: T6, YES
T6 construct: gene YES1

[19] = test system: T7, YSK1
T7 construct: gene STK25

[20] = test system: T8, YSK4
T8 construct: gene MAP3K19
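Also: KINOMEscan kinase panel screen.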

Row | SMILES | %Inh [1] [%] | %Inh [2] [%] | %Inh [3] [%] | %Inh [4] [%] | %Inh [5] [%] | %Inh [6] [%] | %Inh [7] [%] | %Inh [8] [%] | %Inh [9] [%] | %Inh [10] [%] | %Inh [11] [%] | %Inh [12] [%] | %Inh [13] [%] | %Inh [14] [%] | %Inh [15] [%] | %Inh [16] [%] | %Inh [17] [%] | %Inh [18] [%] | %Inh [19] [%] | %Inh [20] [%]
1 | C[C@@H](Oc1cc(-n2cnc3cc(-c4ccnc(NCCS(C)(=O)=O)c4)ccc32)sc1C(N)=O)c1ccccc1Cl [GSK907232] | 0 | 4 | 25 | 0 | 14 | 28 | 60 | 0 | 43 | 25 | 37 | 80 | 88 | 37 | 6 | 0 | 32 | 47 | 14 | 96.7
2 | O=C(Nc1n[nH]c2cc(-c3ccoc3)ccc12)C1CC1 [SB-738481] | 7 | 0 | 0 | 1 | 10 | 32 | 0 | 0 | 0 | 0 | 0 | 0 | 0 | 7 | 0 | 0 | 0 | 3 | 0 | 89
3 | Cl.Cl.NCC(NCc1ccc(-c2ccnc3[nH]ccc23)s1)c1ccccc1 (stereo not drawn) [GSK1321565] | 43 | 0 | 67 | 9 | 15 | 17 | 7 | 20 | 13 | 0 | 0 | 11 | 26 | 0 | 0 | 0 | 0 | 0 | 0 | 99.3
4 | C[C@@H]1CC[C@@H](C(=O)Nc2ccccc2)CN1c1cc(-c2ccc3c(N)n[nH]c3c2)nc(N)n1 [GSK2286062] | 2 | 0 | 8 | 0 | 4 | 0 | 0 | 1 | 0 | 0 | 0 | 0 | 33 | 0 | 15 | 0 | 17 | 0 | 21 | 29
5 | Fc1ccc(-c2ncn(C3CCNCC3)c2-c2ccnc(Oc3ccc(-c4ccccc4)cc3)n2)cc1 [SB-245391] | 84 | 0 | 54 | 26 | 46 | 12 | 30 | 41 | 0 | 58 | 42 | 0 | 32 | 0 | 90.8 | 85 | 86 | 0 | 18 | 47
6 | CC(C)c1nc(-c2cccc(NS(=O)(=O)c3c(F)cccc3F)c2F)c(-c2ccnc(Nc3ccc(N4CCOCC4)nc3)n2)s1 [GSK2008607] | 17 | 100 | 63 | 83 | 98.9 | 94.5 | 0 | 0 | 0 | 0 | 3 | 13 | 23 | 59 | 14 | 48 | 1 | 99.6 | 56 | 85
7 | Cl.Cl.NCC(NC(=O)c1cc(-c2ccccc2)c(-c2ccnc3[nH]ccc23)s1)c1ccccc1 (stereo not drawn) [GSK1321561] | 2 | 0 | 8 | 0 | 9 | 0 | 6 | 0 | 17 | 0 | 5 | 100 | 3 | 5 | 48 | 35 | 1 | 41 | 0 | 73
8 | c1ccc(-c2n[nH]cc2Nc2ccnc3ccccc23)nc1 [GW694077] | 96.6 | 0 | 17 | 12 | 8 | 23 | 39 | 50 | 0 | 0 | 0 | 0 | 15 | 4 | 0 | 0 | 0 | 0 | 12 | 99.1
9 | COC(=O)Nc1nc2ccc(Oc3ccc(NC(=O)Nc4cc(C(F)(F)F)ccc4F)cc3)cc2n1C.Cl [GW692089] | 18 | 0 | 0 | 0 | 0 | 43 | 0 | 56 | 2 | 0 | 0 | 0 | 46 | 28 | 0 | 19 | 0 | 0 | 0 | 36
